Compounds without any hit were thinned out: in the full panel of roughly 83,000, 20% have a hit.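 How to read the values: 0–100, growth inhibition (40 = 60% inhibited); 0, no net growth; -100 to 0, cell death (-40 = 40% of starting cells died; -100 = all dead).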 Calls of active or inactive are those of the source. Rule for the calls: active = growth percent below 10; inactive = the rest.
What was measured:
Assay in all cases: NCI-60 one-dose screen, 48 h (100 = growth as untreated, 0 = no growth, -100 = all killed)
Settings in all cases: 10 µM unless noted
SK-MEL-2 melanoma = test system: SK-MEL-2 melanoma
EKVX NSCLC = test system: EKVX NSCLC
SN12C renal = test system: SN12C renal
UO-31 renal = test system: UO-31 renal
TK-10 renal = test system: TK-10 renal
ACHN renal = test system: ACHN renal
A498 renal = test system: A498 renal
CCRF-CEM leukemia = test system: CCRF-CEM leukemia
MOLT-4 leukemia = test system: MOLT-4 leukemia
SR leukemia = test system: SR leukemia
RPMI-8226 leukemia = test system: RPMI-8226 leukemia
OVCAR-8 ovarian = test system: OVCAR-8 ovarian
OVCAR-5 ovarian = test system: OVCAR-5 ovarian
OVCAR-4 ovarian = test system: OVCAR-4 ovarian
SK-OV-3 ovarian = test system: SK-OV-3 ovarian
IGROV1 ovarian = test system: IGROV1 ovarian
OVCAR-3 ovarian = test system: OVCAR-3 ovarian
HS 578T breast = test system: HS 578T breast
NCI/ADR-RES ovarian = test system: NCI/ADR-RES ovarian
T-47D breast = test system: T-47D breast

Measured: growth

C#CCN1C(=O)c2ccccc2N(CC#C)C12CCN(Cc1cn(CC(=O)Nc3ccccc3C(N)=O)nn1)CC2
inactive: SK-MEL-2 melanoma 98.8% | EKVX NSCLC 78.6% | SN12C renal 88.9% | UO-31 renal 59.3% | TK-10 renal 82.8% | ACHN renal 92.5% | A498 renal 75.8% | CCRF-CEM leukemia 84.3% | MOLT-4 leukemia 83.2% | SR leukemia 64.6% | RPMI-8226 leukemia 82.2% | OVCAR-8 ovarian 100% | OVCAR-5 ovarian 89.2% | OVCAR-4 ovarian 89% | SK-OV-3 ovarian 106% | IGROV1 ovarian 82.4% | OVCAR-3 ovarian 84.4% | HS 578T breast 91.8% | NCI/ADR-RES ovarian 80.5% | T-47D breast 77%

C=C1C(=O)O[C@H]2[C@H]1CC/C(COC(=O)NCc1nc3ccccc3[nH]1)=C\CC[C@@]1(C)O[C@@H]21
inactive: SK-MEL-2 melanoma 60.2% | EKVX NSCLC 83% | SN12C renal 81.6% | UO-31 renal 75.5% | TK-10 renal 74.3% | ACHN renal 91.4% | A498 renal 135% | CCRF-CEM leukemia 10.9% | MOLT-4 leukemia 77.3% | SR leukemia 54.1% | RPMI-8226 leukemia 34.7% | OVCAR-8 ovarian 93.6% | OVCAR-5 ovarian 130% | OVCAR-4 ovarian 82.7% | SK-OV-3 ovarian 101% | IGROV1 ovarian 62.7% | OVCAR-3 ovarian 22% | HS 578T breast 102% | NCI/ADR-RES ovarian 99.4% | T-47D breast 43.4%

CCCCn1c2cc(OCc3cn(-c4ccc(Cl)cc4)nn3)ccc2c2ccnc(C)c21
active: UO-31 renal -16.3% | ACHN renal -47.5% | MOLT-4 leukemia 6.26% | SR leukemia -4.92% | RPMI-8226 leukemia -34.3%
inactive: SK-MEL-2 melanoma 74.5% | EKVX NSCLC 44.4% | SN12C renal 10.5% | TK-10 renal 15.6% | A498 renal 62.8% | CCRF-CEM leukemia 30.5% | OVCAR-8 ovarian 29.7% | OVCAR-5 ovarian 39.5% | OVCAR-4 ovarian 18.2% | SK-OV-3 ovarian 52.9% | IGROV1 ovarian 39.3% | OVCAR-3 ovarian 30.1% | HS 578T breast 54.2% | NCI/ADR-RES ovarian 28% | T-47D breast 22.2%

O=c1c2ccccc2oc2ccc(OCCCCCCN3CCCCCC3)cc12
inactive: SK-MEL-2 melanoma 76.9% | EKVX NSCLC 62.8% | SN12C renal 55% | UO-31 renal 41.8% | TK-10 renal 66.3% | ACHN renal 65.7% | A498 renal 70.2% | CCRF-CEM leukemia 43.3% | RPMI-8226 leukemia 13.3% | OVCAR-8 ovarian 50.3% | OVCAR-5 ovarian 58.9% | OVCAR-4 ovarian 46.6% | SK-OV-3 ovarian 72.4% | IGROV1 ovarian 46.2% | OVCAR-3 ovarian 59.8% | HS 578T breast 81.9% | NCI/ADR-RES ovarian 54.2% | T-47D breast 21.5%
active: MOLT-4 leukemia 6.07% | SR leukemia 1.08%

COC(=O)c1ccc2c(c1)NC(=O)[C@@H]1CCCN21
inactive: SK-MEL-2 melanoma 95% | EKVX NSCLC 94.1% | SN12C renal 101% | UO-31 renal 88.1% | TK-10 renal 127% | ACHN renal 103% | A498 renal 90.4% | CCRF-CEM leukemia 99.5% | MOLT-4 leukemia 84.1% | SR leukemia 81.5% | RPMI-8226 leukemia 96.6% | OVCAR-8 ovarian 97.5% | OVCAR-5 ovarian 112% | OVCAR-4 ovarian 88.4% | SK-OV-3 ovarian 95.2% | IGROV1 ovarian 101% | OVCAR-3 ovarian 102% | HS 578T breast 105% | NCI/ADR-RES ovarian 100% | T-47D breast 86.3%

CC(=O)OCC1OC(OC2C(COC(C)=O)OC(OCCC[S-])C(OC(C)=O)C2OC(C)=O)C(OC(C)=O)C(OC(C)=O)C1OC(C)=O.[Au+].c1ccc(CN2[CH-]N(Cc3ccccc3)C(c3ccccc3)=C2c2ccccc2)cc1 (stereo not given)
inactive: SK-MEL-2 melanoma 13.4% | EKVX NSCLC 28.1% | TK-10 renal 38.5% | ACHN renal 15.1% | CCRF-CEM leukemia 11.5% | MOLT-4 leukemia 15.3% | SR leukemia 11% | OVCAR-8 ovarian 22% | OVCAR-5 ovarian 62.4% | OVCAR-4 ovarian 17.5% | SK-OV-3 ovarian 13% | IGROV1 ovarian 35.3% | HS 578T breast 47.5% | NCI/ADR-RES ovarian 96.6% | T-47D breast 18.8%
active: SN12C renal 9.26% | UO-31 renal 9.47% | A498 renal -1.67% | RPMI-8226 leukemia -6.87% | OVCAR-3 ovarian -2.96%

Source: PubChem BioAssay (NCI)
